Compound activity as filed in PubChem BioAssay.
Rows were chosen to be rich in hits. Some 8% of all compounds tested hit in one or more screens of this group.
LASV entry inh – qHTS for Inhibitors of binding or entry into cells for Lassa Virus. Lassa virus pseudotyped entry inhibition, cell-based qHTS. Potency, µM (titrated, usually from 49.2 µM), actives largely listed as inhibitors. hit rate 4.1% among 18,000
Marburg entry – qHTS for Inhibitors of binding or entry into cells for Marburg Virus; Marburg virus pseudotype entry/binding inhibition, cell-based; Potency, µM (doses to about 49.2 µM), most hits filed as inhibitors; hit rate 6.5% among 18,000
Of the large screens only hits and unclear results are named; the others gave an inactive call; ! = a repeat was not active. Calls follow the shape of the full dose curve; tested in HEK293 cells.

Cc1cc(F)ccc1O[C@H]1C=C[C@@H](c2ccc3c(c2)OCO3)O[C@H]1CO	none
COc1ccc2[nH]cc(CCNc3ncncc3-c3ccc(N(C)C)cc3)c2c1	Marburg entry 15.8µM
O=C1NN(C(=O)Nc2ccc(Br)cc2)C(c2ccccc2)C1c1ccccc1 (stereo unspecified)	LASV entry inh inconclusive
COC(=O)[C@@H](NC(=O)O[C@@H]1C(=O)c2ccc(OC)cc2O[C@H]1c1ccc2c(c1)OCO2)C(C)C	none
COc1cc(CN2CCCC(n3cc(C(=O)N4CCCCC4)nn3)C2)cc(OC)c1OC (stereo unspecified)	Marburg entry inconclusive
CC(=O)Nc1ccc(OCc2cn(CC(=O)c3ccc(O)cc3)nn2)cc1	none
COc1cc(Nc2nccc(Nc3ccc4c(C)[nH]nc4c3)n2)cc(OC)c1OC	LASV entry inh inconclusive, Marburg entry 10µM
Clc1ccc2c(c1)C(N1CCNCC1)=Nc1ccccc1O2	LASV entry inh inconclusive, Marburg entry 11µM!
c1ccc2c(c1)[nH]c1cnccc12	none
N#CC(C#N)=C(N)/C(C#N)=C/c1cc(O)c(O)c(O)c1	none
CC(C)[C@@]1(NC(=O)[C@@H]2C[C@@H]3c4cccc5[nH]cc(c45)C[C@H]3N(C)C2)O[C@@]2(O)[C@@H]3CCCN3C(=O)[C@H](Cc3ccccc3)N2C1=O	LASV entry inh 35.5µM!, Marburg entry 7.08µM
O=C(c1cnn(-c2nccc(-c3ccccc3F)n2)c1C1CC1)N1CCCCC1c1cccnc1 (stereo unspecified)	none
O=C1NCN(c2ccccc2)C12CCN(CCCC(c1ccc(F)cc1)c1ccc(F)cc1)CC2	LASV entry inh inconclusive, Marburg entry 1.4µM
O=C(CCCN1CCC(O)(c2ccc(Cl)cc2)CC1)c1ccc(F)cc1	LASV entry inh inconclusive, Marburg entry 13µM
COC(=O)N[C@H](C(C(=O)OC)=C(C)NCc1ccccc1)c1ccc(Cl)cc1	none
CC12CC3CC(C)(C1)CC(N)(C3)C2	LASV entry inh 35µM!
COc1cc(O)ccc1C(C)=O	none
CNc1cc(OC)c(C(=O)N[C@H]2CCN(Cc3ccccc3)[C@H]2C)cc1Cl	LASV entry inh inconclusive, Marburg entry 18µM
COc1cc2c(cc1OC)[C@@H]1O[C@](CCCCN3C(=O)c4ccccc4C3=O)(C2)OC2=C1C(=O)CC(C)(C)C2	none
COC(=O)CC=C[C@@H](C)[C@H](OC)c1ccccc1Br	LASV entry inh inconclusive, Marburg entry 0.596µM!
CC#CCN1c2ccccc2[C@]23CCC(=O)N(Cc4ccco4)C2=NC(C(=O)OC)=C(C(=O)OC)[C@H]13	Marburg entry inconclusive
O=C1[C@H]2[C@@H]3[C@@H](O)[C@H](O)CC(=NOCc4ccccc4)[C@@H]3CC[C@H]2C(=O)N1C[C@@H]1CCCO1	none
CCCCCCCCCCCCCCOc1ccc(C(=O)O)o1	LASV entry inh 0.56µM, Marburg entry inconclusive
Nc1ccc(O)c(C(=O)O)c1	Marburg entry inconclusive
Cc1ccc(NC2=CC(=O)c3sc(C)nc3C2=O)cc1	LASV entry inh 3.5µM, Marburg entry 4µM
CC(=O)Oc1ccccc1C(=O)O	none
CC(C)(C)OC(=O)N[C@@H](Cc1c[nH]c2ccccc12)C(=O)O	none
COC(=O)C1=C(C)N(Cc2ccccc2)C(=S)NC1c1cccc(F)c1 (stereo unspecified)	none
CN1CCN(C2Cc3ccccc3Sc3ccc(S)cc32)CC1 (stereo unspecified)	LASV entry inh inconclusive, Marburg entry 13µM
C=CCN1c2ccccc2[C@]23CCC(=O)N(CC4CC4)C2=NC(C(=O)OC)=C(C(=O)OC)[C@H]13	none
CCN1C(=O)N(S(=O)(=O)C(F)(F)F)C(c2ccccc2)C(C(=O)OC)=C1C (stereo unspecified)	none
Cc1cccc(CNc2nc(-c3ccoc3)nc3ccccc23)c1	none
CC(C)=CCC1=C(O)c2ccccc2C(=O)C1=O	LASV entry inh inconclusive, Marburg entry 5µM
CN(C)CCOC(=O)COc1ccc(Cl)cc1	none
Cc1ccc2c(-c3ccnc(Nc4cccc(C(F)(F)F)c4)n3)c(-c3ccccc3)nn2n1	Marburg entry 4µM (no result: LASV entry inh)
CCC1CN(CCNC(=O)c2cccc(C(=O)OC)c2)Cc2cc(OC)ccc2O1 (stereo unspecified)	none
COC[C@H]([C@@H](O)[C@@H](O)C(=O)NCC[C@@H](C)c1nc(/C=C/C[C@H]2OC3(C[C@H](O)[C@H]2C)OC([C@@H](C[C@@H](O)[C@@H](C)[C@@H](O)[C@@H](C)/C=C(C)/C(C)=C/C=C/C(C)=C\C#N)OC)[C@@H](OP(=O)(O)O)C3(C)C)co1)N(C)C (stereo partly specified)	LASV entry inh 71µM, Marburg entry 0.11µM
O=S1(=O)CCSC[C@@H](CNCc2ccco2)N1	none
COc1ccc(CNc2nc(-c3ccoc3)nc3ccccc23)c(OC)c1	none
CC[C@H]1OC(=O)C[C@@H](O)[C@H](C)[C@@H](O[C@@H]2O[C@H](C)[C@@H](O)[C@H](N(C)C)[C@H]2O)[C@@H](CCN2C[C@H](C)C[C@H](C)C2)C[C@@H](C)C(=O)/C=C/C(C)=C/[C@@H]1CO[C@@H]1O[C@H](C)[C@@H](O)[C@@H](OC)[C@H]1OC	Marburg entry inconclusive
CN(C)CCOc1ccc(-c2cc(-c3ccc4c(c3)CCC4=NO)c(-c3ccncc3)o2)cc1	Marburg entry 2µM (no result: LASV entry inh)
CCOC(=O)c1c(C)[nH]c2ccc3c(c12)CN1CCc2cc(OC)ccc2[C@@H]1O3	LASV entry inh inconclusive, Marburg entry 5.6µM
Nc1nc(F)nc2c1ncn2[C@@H]1O[C@H](CO)[C@@H](O)[C@@H]1O	none
CCN(CC)CCOc1ccc(-c2nc3cc(Cl)ccc3s2)cc1	LASV entry inh inconclusive, Marburg entry 12.6µM
CSCC[C@H](C=O)NC(=O)[C@H](CC(C)C)NC(=O)[C@H](CC(C)C)NC(C)=O	Marburg entry inconclusive
CCCc1c(OCC(O)COc2ccc3c(=O)cc(C(=O)O)oc3c2CCC)ccc(C(C)=O)c1O (stereo unspecified)	none
Clc1ccccc1-c1nccc(-n2ccnc2)n1	none
NCCc1ccc(O)cc1	LASV entry inh inconclusive
c1csc(C2(N3CCCCC3)CCCCC2)c1	none
COc1ccc(Nc2nccc(NCCO)n2)cc1	none
CC1O[C@@H](O[C@@H]2C(O)C[C@H](O[C@@H]3C(O)C[C@@H](OC4CC[C@@]5(C)C6CC[C@]7(C)C(C8=CC(=O)OC8)CC[C@@]7(O)C6CC[C@@H]5C4)OC3C)OC2C)CC(O)[C@H]1O (stereo partly specified)	LASV entry inh 0.28µM, Marburg entry 0.22µM
O=C(NCCCCc1ccccc1)c1cccc(NC(=O)c2ccccc2)c1	none
C#CCCCON=C1C[C@@H](O)[C@H](O)[C@H]2[C@@H]3C(=O)N(c4ccc(F)cc4F)C(=O)[C@@H]3CC[C@@H]12	none
Cc1cc(C)c2c(c1)CO[C@H]([C@H](O)CO)[C@H]2C=Cc1ccccc1	Marburg entry inconclusive
CC[N+](CC)(CC)CCOc1ccc(/C=C\c2ccccc2)cc1	LASV entry inh 20µM, Marburg entry inconclusive
COC(=O)C1CCCCN1Cc1ccc2c(c1)CN(C(=O)c1ccc(C)s1)CCO2 (stereo unspecified)	Marburg entry inconclusive
CCOc1cc(OCC)c(C(=O)CCC(=O)O)cc1OCC	none
CSc1nnc(CNC(=O)c2cccc3ccccc23)n1-c1ccccc1C	none
C#C[C@]1(O)CC[C@H]2[C@@H]3CCC4=CCCC[C@@H]4[C@H]3C(=C)C[C@@]21CC	none
CN=C1C=CC(=C(c2ccc(N(C)C)cc2)c2ccc(N(C)C)cc2)C=C1	LASV entry inh 3.55µM, Marburg entry 2.82µM
O=C1Nc2ccccc2C2(CCN(CCc3ccc(C(F)(F)F)cc3)CC2)O1	LASV entry inh inconclusive, Marburg entry 11µM
CN(C)CCC1(c2ccc(Cl)cc2)Cc2ccccc2C(=O)O1 (stereo unspecified)	Marburg entry 35µM
